Screens as filed in PubChem BioAssay.
NRP1-CendR mod: modulators of CendR peptide binding to NRP-1, primary screen, biochemical, fluorescence polarization, uHTS; FAM-RPARPAR peptide binding to NRP-1; inhibition, % at 25 µM; 360,000 tested, 0.85% active;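 active = inhibition or corrected inhibition above about 18%, plus a signal ratio from 0.5 to 1.5, limit read from the data, passing the limit was not always enough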
ADAM17 inh: ADAM17 inhibitors, primary screen, biochemical, QFRET; inhibition, % at 6.95 µM; recombinant ADAM17, EDANS/DABCYL FRET peptide cleavage; 370,000 tested, 0.83% active; AID 720648, 2013;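 active = inhibition above the mean of compounds lying between control limits plus 3 SD, set per campaign, cut at about 8.5% in these data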;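 also: 0% = DMSO-only wells as the low control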
Target sequence (P78536 215-824 limits assumed): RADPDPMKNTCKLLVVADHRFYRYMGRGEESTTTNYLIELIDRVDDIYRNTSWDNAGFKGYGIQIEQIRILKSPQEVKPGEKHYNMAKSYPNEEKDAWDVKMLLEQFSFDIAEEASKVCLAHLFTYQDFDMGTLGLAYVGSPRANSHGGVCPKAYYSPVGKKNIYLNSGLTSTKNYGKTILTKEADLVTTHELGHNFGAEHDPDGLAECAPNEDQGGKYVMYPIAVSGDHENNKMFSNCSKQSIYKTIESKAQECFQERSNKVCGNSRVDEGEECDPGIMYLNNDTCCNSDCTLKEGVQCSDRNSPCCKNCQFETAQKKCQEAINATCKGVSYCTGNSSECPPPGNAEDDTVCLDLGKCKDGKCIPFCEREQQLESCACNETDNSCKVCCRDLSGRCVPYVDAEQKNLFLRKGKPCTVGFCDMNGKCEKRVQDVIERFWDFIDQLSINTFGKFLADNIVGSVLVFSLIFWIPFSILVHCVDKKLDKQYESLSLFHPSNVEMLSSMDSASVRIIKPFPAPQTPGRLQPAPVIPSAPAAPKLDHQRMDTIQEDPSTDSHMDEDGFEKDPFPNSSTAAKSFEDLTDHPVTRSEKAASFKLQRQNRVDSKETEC
APOBEC3G inh: APOBEC3G DNA deaminase inhibitors, primary screen, biochemical, fluorescence, single-stranded DNA substrate, uHTS; 330,000 tested, 0.28% active; recombinant A3G, ssDNA deamination FAM/TAMRA fluorescence; AID 493012, 2011; DNA dC->dU-editing enzyme APOBEC-3G (Homo sapiens), Q9HC16; inhibition, % at 20 µM;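 active = inhibition of at least 40% at 20 µM, with no more than 30% in the related APOBEC3A deaminase screen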;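 also: plate controls were DMSO wells with A3G for no effect and wells lacking A3G enzyme for full effect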
A3A deaminase: APOBEC3A ssDNA deaminase inhibitors, primary screen, selectivity assay for APOBEC3G inhibitor project, biochemical, FAM/TAMRA oligo cleavage fluorescence; recombinant A3A, FAM/TAMRA ssDNA deamination fluorescence; AID 493011, 2011; inhibition, % at 20 µM; DNA dC->dU-editing enzyme APOBEC-3A (Homo sapiens), P31941; 330,000 tested, 0.41% active;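 active = at least 40% inhibition at 20 µM here, with at most 30% in a related deaminase screen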;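 also: plate controls were A3A with DMSO for no effect and wells lacking A3A enzyme for full effect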
ADAM10 inh: human ADAM10 inhibitors, primary screen, biochemical, QFRET, HTS; Disintegrin and metalloproteinase domain-containing protein 10 (Homo sapiens), O14672; recombinant ADAM10, EDANS/DABCYL FRET peptide cleavage, 3 h; inhibition, % at 7 µM; 370,000 tested, 0.62% active;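 active = inhibition above a per-campaign cutoff equal to the mean of compounds falling between control-based bounds plus 3 SD, cut at about 20% in these data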;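 also: 0% = DMSO wells while the 100% control is not disclosed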
Active calls of the source: *; ! = a repeat was not active. The list is not random: actives were taken first. Their share in the collection is about 2.4%.

Results for CCOc1ccc(C(=O)OCC(=O)Nc2ccc3c(c2)OCCO3)cc1OC ?
NRP1-CendR mod: 24.6*; ADAM17 inh: -2.3; APOBEC3G inh: -2.9; A3A deaminase: -2.3; ADAM10 inh: -2.1

What do the screens show for `Brc1ccccc1C1Cc2nnccc2CN1` (stereo not given)?
ADAM17 inh: -1.2; ADAM10 inh: -6.2

What do the screens show for `CCCC(=O)Nc1nn(C)c2nc3cc(C)ccc3cc12`?
APOBEC3G inh: -5.7; A3A deaminase: -2.5

Results for CCCS(=O)(=O)N1CCCC(C(=O)NC2CCCC(C)C2C)C1 (stereo not given) ?
NRP1-CendR mod: 0.1; ADAM17 inh: -4.5; APOBEC3G inh: -3.9; A3A deaminase: -2.2; ADAM10 inh: -1.8

What do the screens show for `CCCCCCCCN1C(=O)[C@@H](CC(=O)N2CCCC2)C[C@@]2(C(=O)OC)C1=C[C@H](C(C)(C)C)O[C@@H]2C`?
ADAM17 inh: 0.1; ADAM10 inh: -3.5

Results for COC(=O)C1=C(C)N(CC(C)C)C(=S)NC1c1ccc(Cl)cc1 (stereo not given) ?
ADAM17 inh: -0.4; ADAM10 inh: -1.5

How did COC(=O)[C@]12C[C@H](CC(=O)N3CCCCC3)C(=O)N(Cc3ccco3)C1=C[C@H](C1CCCC1)O[C@@H]2C do in these assays?
ADAM17 inh: 1.8; ADAM10 inh: 3.5

Results for COC(=O)C1=C(C)N(Cc2ccc(Br)cc2)C(=S)NC1c1cccc(F)c1 (stereo not given) ?
ADAM17 inh: 0.9; ADAM10 inh: -1.0

How did CC1=CC(C)(C)NC(=S)N1c1ccc(N(C)C)cc1 do in these assays?
NRP1-CendR mod: 24.2*; ADAM17 inh: 3.4; ADAM10 inh: 0.6

What do the screens show for `O=C(c1cnc2c(c1)COc1ccc(Cl)cc1-2)c1ccccc1O`?
NRP1-CendR mod: 5.4; ADAM17 inh: -0.6; APOBEC3G inh: -6.2; A3A deaminase: -1.2; ADAM10 inh: 1.4

What do the screens show for `Cc1cc(C(=O)N[C@@H](c2ccccc2)[C@]2(C)C[C@H]2[C@@H](C)C(=O)Nc2ccc3ccccc3c2)no1`?
NRP1-CendR mod: 21.7*; ADAM17 inh: 2.1; APOBEC3G inh: -11.7; A3A deaminase: -1.0; ADAM10 inh: 6.9

What do the screens show for `COCCNC(=O)/C(C#N)=C/c1c(N2CCN(c3cccc(Cl)c3)CC2)nc2c(C)cccn2c1=O`?
NRP1-CendR mod: 18.8*; ADAM17 inh: -231.4; APOBEC3G inh: -3.8; A3A deaminase: -1.5; ADAM10 inh: inactive

How did Cc1ccc(C(=O)Nc2nc(=O)[nH]s2)cc1 do in these assays?
NRP1-CendR mod: 17.2*!; ADAM17 inh: -2.1; APOBEC3G inh: -0.3; A3A deaminase: 1.7; ADAM10 inh: -5.1

How did COc1ccc(N2C(=NC(=O)C(C)Oc3ccccc3)SC3CS(=O)(=O)CC32)cc1 (stereo not given) do in these assays?
NRP1-CendR mod: 27.5*; ADAM17 inh: 3.2; APOBEC3G inh: 0.8; A3A deaminase: 2.8; ADAM10 inh: 3.6

Results for CCCC(C)C(=O)NC1CCCCN(Cc2ccc(C)cc2)C1=O (stereo not given) ?
ADAM17 inh: -4.7; ADAM10 inh: -5.5

What do the screens show for `COc1cc2c(c(OC3OC(CO)C(O)C(O)C3O)c1)C(=O)CC(c1ccc(O)cc1)O2` (stereo not given)?
ADAM17 inh: -3.5; ADAM10 inh: -16.2

What do the screens show for `Cc1cc2cc(CNC(=O)Nc3ccc(Cl)c(Cl)c3)ccc2n1C`?
NRP1-CendR mod: 19.0*; ADAM17 inh: -1.7; APOBEC3G inh: -5.0; A3A deaminase: -0.6; ADAM10 inh: 1.7

Results for O=C(CCCC(=O)NCC1CCCO1)NCC1CCCO1 (stereo not given) ?
NRP1-CendR mod: 26.3*; ADAM17 inh: -0.1; APOBEC3G inh: -7.3; A3A deaminase: -2.7; ADAM10 inh: -6.1

What do the screens show for `COc1ccc(N2CCN(CCCNC(=O)Cn3c(=O)c4cccn4c4cccnc43)CC2)c(OC)c1`?
ADAM17 inh: -1.9; ADAM10 inh: -8.3

Results for CCCCC(=O)N(Cc1ccccc1)c1ccccc1C(=O)Nc1cc(OC)ccc1OC ?
ADAM17 inh: 1.1; ADAM10 inh: -4.2

Results for COc1ccc(OC)c(S(=O)(=O)CC(=O)c2cc3ccccc3oc2=O)c1 ?
ADAM17 inh: -2.1; ADAM10 inh: -8.0

Results for COc1ccccc1NS(=O)(=O)c1cc(NC(C)=O)ccc1N1CCCCC1 ?
NRP1-CendR mod: 5.8; ADAM17 inh: 1.1; APOBEC3G inh: 21.8; A3A deaminase: -0.9; ADAM10 inh: 16.1

What do the screens show for `Cc1ccc(-c2cc(C(=O)N/N=C/c3cccnc3)c3ccccc3n2)cc1C`?
NRP1-CendR mod: 26.4*; ADAM17 inh: -30.2; APOBEC3G inh: -9.1; A3A deaminase: -5.0; ADAM10 inh: -66.4

Results for COc1ccccc1C(=O)NCCCNC(=O)c1cccnc1 ?
NRP1-CendR mod: 33.0*; ADAM17 inh: 0.5; APOBEC3G inh: 5.2; A3A deaminase: -2.5; ADAM10 inh: -2.1

Results for CCOC(=O)C1=C(C)NC(C)=C(C(=O)OC)C1c1cccc([N+](=O)[O-])c1 (stereo not given) ?
NRP1-CendR mod: -11.6; ADAM17 inh: 2.9; APOBEC3G inh: -6.8; A3A deaminase: -3.5; ADAM10 inh: 8.4

Results for CC(=O)NC(CC(=O)Nc1cccc(S(=O)(=O)N2CCOCC2)c1)c1ccccc1 (stereo not given) ?
NRP1-CendR mod: 24.4*; ADAM17 inh: -2.5; APOBEC3G inh: -11.4; A3A deaminase: 1.0; ADAM10 inh: -2.8

How did Clc1cc(Cl)cc(CNC2CCC23CCCCC3)c1 (stereo not given) do in these assays?
ADAM17 inh: -0.9; ADAM10 inh: -1.4

What do the screens show for `Cc1ccc(C(=O)NC2CCCCN(Cc3ccc(Cl)cc3)C2=O)c(C)c1` (stereo not given)?
ADAM17 inh: -2.8; ADAM10 inh: -3.8
